# Screening data deposited in PubChem by several laboratories.
# In the library only some 1.7% were active in any assay of this set; here they are far more common.
# PABP1 MLLE inh: inhibitors of microRNA-mediated deadenylation, human PABP1 MLLE binding | hit rate 0.36% among 360,000 | P11940 | GST-MLLE / FITC-PAM2 fluorescence polarization | inhibition, % at 20 µM; in the data active = inhibition above about 35%, passing the limit was not always enough;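 also: plate controls were DMSO wells with GST-MLLE for no effect and wells lacking GST-MLLE protein for full effect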
# Target sequence (P11940 whole entry, looked up): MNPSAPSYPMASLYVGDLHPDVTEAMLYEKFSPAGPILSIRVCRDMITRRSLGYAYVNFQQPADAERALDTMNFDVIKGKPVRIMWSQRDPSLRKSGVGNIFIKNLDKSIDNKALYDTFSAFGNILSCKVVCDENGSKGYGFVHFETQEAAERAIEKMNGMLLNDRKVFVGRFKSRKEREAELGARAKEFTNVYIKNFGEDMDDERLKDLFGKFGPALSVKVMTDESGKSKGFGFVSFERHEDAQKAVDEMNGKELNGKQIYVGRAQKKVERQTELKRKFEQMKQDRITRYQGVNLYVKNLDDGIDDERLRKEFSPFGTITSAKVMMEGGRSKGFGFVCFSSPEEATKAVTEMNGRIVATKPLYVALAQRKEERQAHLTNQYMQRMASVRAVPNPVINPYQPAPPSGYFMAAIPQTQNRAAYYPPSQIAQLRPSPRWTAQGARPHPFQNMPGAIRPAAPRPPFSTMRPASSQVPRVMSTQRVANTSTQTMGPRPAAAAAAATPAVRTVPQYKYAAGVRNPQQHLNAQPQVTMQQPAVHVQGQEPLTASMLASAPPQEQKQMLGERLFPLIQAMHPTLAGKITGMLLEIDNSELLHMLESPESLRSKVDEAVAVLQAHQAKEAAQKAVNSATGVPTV
# eIF4H FP inh: inhibitors of RNA binding by human eIF4H; Q15056; eIF4H fluorescence polarization binding assay; inhibition, % at 35 µM; hit rate 0.94% among 290,000; AID 2012;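 also: calls also rest on retests at 20 µM and on dose response follow-up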
# eIF4E-4G inh: eIF4E/eIF4G interaction inhibition in translation initiation; P63073+Q04637; TR-FRET eIF4E-eIF4GI(517-606) binding, 2 h; inhibition, % at 21.7 µM; hit rate 0.37% among 220,000;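 active = inhibition above about 30%, limit read from the data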;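 also: 0% = full FRET control wells and 100% = background wells lacking eIF4GI fragment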
# PABP polyA inh: blocks human PABP binding to poly(A) RNA; fluorescence polarization; AID 2014; calls only at 35 µM; P11940; hit rate 1% among 290,000;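 also: calls also rest on retests at 20 µM and on dose response follow-up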
# EBV gp42 block: EBV gp42 inhibition. inhibition, % (tested at 21.74 µM). Fluorescence polarization binding assay, mP read-out. hit rate 0.42% among 220,000. AID 1085; in the data active = inhibition above about 50%
# An asterisk follows results filed as active; i = inactive; ? = inconclusive; · = not tested or not shown; + = active, no number; [ ] = dose if it differs, or a comment. Unless noted, no rule for the calls is given here.
SMILES,PABP1 MLLE inh,eIF4H FP inh,eIF4E-4G inh,PABP polyA inh,EBV gp42 block
O=C(O)c1ccc(N/N=C/c2ccc(-c3cc(Cl)ccc3Cl)o2)cc1,-10,59,6,i,14
CS(=O)(=O)C1=NSC2=NC(=O)/C(=C\c3ccc(-c4ccccc4)o3)C(=N)N21,·,54*,5,i,-39
CC(=O)N1CCN(C(=O)c2cc(S(=O)(=O)N(C)Cc3ccccc3)ccc2Cl)CC1,3,·,·,·,·
COc1ccc(C(C)=O)cc1CSc1nnc(-c2ccncc2)o1,-17,-2,·,i,·
CNc1cccccc1=S,49*,101*,10,+,11
COCCN1CCC(CNCc2c(C(=O)N3CCCCC3)nc3c(C)cccn23)C1 (configuration not stated),9,62*,-6,+,6
O=C(Nn1cnnc1)c1cc(Br)ccc1Cl,5,-18,·,i,·
Cc1ccccc1NC(=O)CSc1ccsc1[N+](=O)[O-],7,?,23,+,70*
CC(=O)Nc1ccc(C(=O)CSc2ncn(-c3ccccc3)n2)cc1,41*,-6,7,i,-3
O=c1c2ccccc2sn1-c1ccccc1,46*,-4,54*,i,-18
Cc1ccc(/C=N/NC(=O)Cn2cnc3ccccc32)cc1,-4,89*,-3,+,-4
CCc1nnc(NC(=O)CCC(=O)N2CCN(Cc3ccc(C)cc3C)CC2)s1,-7,·,·,·,·
CCOC(=O)C(NCc1ccccc1OC)(NC(=O)c1ccccc1)C(F)(F)F (configuration not stated),-3,-4,8,i,-9
Nc1c(C(=O)CSc2nnc(Cc3ccccc3)o2)c(=O)[nH]c(=O)n1C1CC1,16,·,·,·,·
CNc1ccccc1,11,·,·,·,·
COc1ccc(NC(=O)Nc2nnc(-c3ccncc3)s2)cc1,9,7,3,i,-10
CCCN(CCC)CCNC(=O)c1cc2c(=O)n(CC)c3ccccc3c2s1,-7,0,97*,i,-20
CN(C)C(=O)c1cccc(-c2cccc(-c3nc(C(=O)NCc4ccccc4)cc4c3[C@H](CCO)N(S(=O)C(C)(C)C)C4)c2)c1 (some centres not stated),-30,·,·,·,·
O=C(CN(c1ccccc1)S(=O)(=O)c1ccccc1)NCCSCc1ccco1,14,81*,-24,i,-5
COc1ccc(S(=O)(=O)N2CC(C)N(C(=O)N3CCOCC3)C2)cc1 (configuration not stated),2,-4,·,i,·
O=C(Cn1cnc2ccccc21)N/N=C/c1ccc([N+](=O)[O-])cc1,2,0,2,i,-6
CC1CCC(NC(=O)c2cccc(S(=O)(=O)N3CCN(c4ccc(F)cc4)CC3)c2)CC1 (configuration not stated),-16,·,·,·,·
COc1ccc(NC(=O)CSc2nnc(-c3ccccc3C)n2N)cc1OC,-4,2,2,i,-1
Cc1occc1C(=O)NCc1ccc(C(=O)O)o1,-3,7,1,i,2
CCOc1ccc(CCNC(=O)CS(=O)Cc2nc(-c3ccc(OC)cc3)oc2C)cc1OCC (configuration not stated),-8,1,·,i,·
SMILES,PABP1 MLLE inh,eIF4H FP inh,eIF4E-4G inh,PABP polyA inh,EBV gp42 block
CCn1cc(C(=O)OCC(=O)c2cc(C)n(-c3ccc(OC(F)F)cc3)c2C)c(=O)c2ccc(C)nc21,10,7,45*[fluorescence artefact?],i,-24
COc1ccccc1CCC(=O)N(C)CC(=O)Nc1ccc(F)cc1,2,0,·,i,·
N#Cc1cccc(N=c2ssnc2Cl)c1,·,-5,54*,i,-24
Cc1cc(C)n(CCc2nc(-c3ccco3)cs2)n1,11,51*,2,+,9
c1ccc2c(-c3cccc4nccn34)cncc2c1,-6,·,·,·,·
CCOC(=O)[C@@H](C)N(C(=O)OC(C)(C)C)S(=O)(=O)N(Cc1ccccc1)[C@H](C(=O)OC)C(C)C,12,·,·,·,·
OCCCc1nc2n(n1)C(c1ccccc1)C=C(c1ccc(F)cc1)N2 (configuration not stated),13,-2,-2,i,25
COc1ccc(/C=C/C(=O)OCC(=O)c2c(C)[nH]c3ccccc23)cc1OC,-20,-15,0,i,-7
O=c1cc(CN2CCCc3ccccc32)nc2sccn12,124,94*,5,i,39
CCO/C=C1\C(=O)N(CC)c2ccccc21,16,+,3,+,2
CCN(CC)Cc1c(O)c(Cl)cc2c(C)c(C)c(=O)oc12,1,-4,-13,i,-3
O=C(CC1CCCCC1)NCC1CCCO1 (configuration not stated),3,-6,38*,i,-22
Oc1ccc(/C=N/n2cc(-c3ccccc3)[nH]c2=S)cc1,43*,0,-3,i,-7
CC1CN(c2ccc(Oc3ccccc3)cc2)c2nc3c(c(=O)n(CC(N)=O)c(=O)n3C)n2C1 (configuration not stated),-1,-1,95*,i,-8
COc1ccc2oc(-c3ccncc3)cc(=O)c2c1,40*,·,·,·,·
Cc1ccc(CN2CC(C(=O)NCCCSc3ccccc3)CC2=O)cc1 (configuration not stated),-6,-9,·,i,·
NC(=O)NC(=O)CC1S/C(=N/N=C2\CSC(=O)N2)NC1=O (configuration not stated),43*,12,-15,i,-9
O=C1CCCC2=C1C(c1ccc(O)c(O)c1)Nc1ccc3ncccc3c12 (configuration not stated),-12,74*,5,+,9
CN(C)C(=O)c1ccc(-c2nnc(OCc3nc4ccccc4n3C)c3ccccc23)cc1,-3,·,·,·,·
COc1ccc(N2Cc3cccc(C(=O)N4CCN(C(=O)c5ccco5)CC4)c3C2=O)cc1,-10,93*,14,+,46
NS(=O)(=O)c1ccc(N/N=C/c2ccc(O)c(O)c2O)c([N+](=O)[O-])c1,42*,96*,78*,i,97*
CCC(C)(C)n1nnnc1CN(Cc1ccco1)Cc1cc2cc3c(cc2[nH]c1=O)OCO3,40*,-3,·,i,11
COc1ccccc1N1CCN(C(=O)C2CCC(CNS(=O)(=O)c3ccc(NC(C)=O)cc3)CC2)CC1 (configuration not stated),7,4,·,i,·
OCC[C@H]1C[C@@H](O)[C@H](O)[C@]2(Cc3ccccc3CO2)O1,1,·,·,·,·
Cc1ncc([N+](=O)[O-])n1CC(=O)Nc1ccc(F)cc1F,5,-1,·,i,·
Cc1cccnc1NC(=S)NC(=O)c1oc2ccccc2c1C,40*,3,·,i,·
c1ccc(OCc2nnc3sc(-c4cccs4)nn23)cc1,16,-1,27,i,-18
C(=C\c1ccco1)/C1=NN(c2ccccc2)C(c2ccco2)C1 (configuration not stated),-73,71*,6,i,-38
